# In PubChem BioAssay:
# Active and inactive are the calls of the source.
# Legend:
# [1] = optical density shifts of acrAB sulA E. coli – strain DRC41, OD650, 48 h, E. coli filamentation inducer project, primary screen (AID 1152); settings: higher = more signal, called active from +8 up or from −8 down;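 note: E. coli MC1000 strain DRC41 lacking acrAB efflux pump and sulA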
# [2] = probe aLefty1 binding on compound microarray – biochemical, small-molecule microarray, 635/667 nm fluorescence, primary screen (AID 1153); settings: higher = more signal;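 note: score merges spot fluorescence with signal-to-noise ratio from the scanned slide images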
# [3] = plasmodial surface anion channel blockers, osmotic lysis – cell-based, P. falciparum Indochina, OD700, 1 h, primary screen (AID 1154); settings: P. falciparum Indochina infected RBC osmotic lysis, higher = more signal, called active from +8 up or from −8 down
# [4] = plasmodial surface anion channel blockers, osmotic lysis – cell-based, P. falciparum Indochina, OD700, 2 h, primary screen (AID 1155);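 note: lysis reports solute entry through the parasite surface anion channel PSAC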; settings: P. falciparum Indochina infected erythrocytes, higher = more signal, called active from +8 up or from −8 down
# [5] = changes in parasitized red cell lysis, either direction – P. falciparum Indochina, OD700, 3 h, PSAC antagonist project, primary screen (AID 1156); settings: P. falciparum-infected erythrocytes, osmotic lysis, higher = more signal, called active from +8 up or from −8 down
# [6] = plasmodial surface anion channel blockers, osmotic lysis – cell-based, P. falciparum Indochina, OD700, 18 h, primary screen (AID 1157); settings: P. falciparum Indochina infected erythrocytes, osmotic lysis OD700, 18 h; higher = more signal, called active from +8 up or from −8 down
# [7] = S6 kinase pathway phospho-S6 level changes – cell-based, A549, cytoblot, luminescence, serum-stimulated, primary screen (AID 1158); settings: 5 h, higher = more signal;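 note: serum-stimulated A549 lung adenocarcinoma cells; signal is phosphorylated S6 detected by cytoblot immunostaining with HRP secondary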
# [8] = target: NADPH oxidase 2 (Homo sapiens) (UniProt P04839); experiment: compounds shifting NOX2 Amplex Red fluorescence – cell-based, HEK293-NOX2, PMA-stimulated, NOX inhibitor project, primary screen (AID 1159); settings: 45 min, higher = more signal, called active from +8 up or from −8 down; note: test concentration not given here
# [9] = target: NADPH oxidase 4 (Homo sapiens) (UniProt Q9NPH5); experiment: compounds shifting NOX4 Amplex Red fluorescence – cell-based, HEK293-NOX4, tetracycline-induced, NOX inhibitor project, primary screen (AID 1160); settings: HEK293-NOX4, Amplex Red H2O2 fluorescence, 45 min; higher = more signal, called active from +8 up or from −8 down
# [10] = target: NADPH oxidase 5 (Homo sapiens) (UniProt Q96PH1); experiment: compounds shifting NOX5 Amplex Red fluorescence – cell-based, HEK293-NOX5, NOX inhibitor project, primary screen (AID 1161); settings: HEK293-NOX5, ionomycin, 45 min, higher = more signal
# [11] = compound effects on lung adenocarcinoma cell viability – A549, calcein-AM fluorescence, 48 h, basal, profiling panel (AID 1162); settings: higher = more signal; note: test concentration not given here
# [12] = compound effects on differentiated 3T3-L1 adipocyte viability – cell-based, 3T3-L1 adipocytes, calcein-AM fluorescence, 48 h, basal, profiling panel (AID 1163); settings: 3T3-L1 adipocytes viability, higher = more signal; note: test concentration not given here
# [13] = compound effects on hepatocellular carcinoma cell viability – HepG2, calcein-AM fluorescence, 48 h, basal, profiling panel (AID 1164); settings: higher = more signal; note: test concentration not given here
# [14] = compound effects on multiple myeloma cell viability – MM1S, calcein-AM fluorescence, 48 h, basal, profiling panel (AID 1165); settings: higher = more signal;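 note: viability of MM1S multiple myeloma cells under basal unstimulated conditions; test concentration not given here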
# [15] = calcein-AM signal in unstimulated myeloma cells – cell-based, calcein-AM fluorescence, 48 h, PK04 Diversity Set, profiling panel (AID 1166); settings: RPMI8226 myeloma viability, higher = more signal;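 note: cells grown under basal conditions without added stimulus; test concentration not given here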
# [16] = JC-1 mitochondrial signal, unstimulated HepG2 cells – cell-based, JC-1 fluorescence, 24 h, 100 nL compound, profiling panel (AID 1167); settings: HepG2 mitochondrial potential, higher = more signal; note: test concentration not given here
# [17] = JC-1 mitochondrial signal, unstimulated adipocytes – cell-based, JC-1 fluorescence, 3T3-L1 adipocytes, 24 h, 100 nL compound, profiling panel (AID 1168); settings: JC-1 mitochondrial fluorescence, higher = more signal, called active from +8 up or from −8 down; note: test concentration not given here
# [18] = JC-1 mitochondrial signal, unstimulated myeloma cells – cell-based, JC-1 fluorescence, RPMI8226, 24 h, 100 nL compound, profiling panel (AID 1169); settings: JC-1 mitochondrial potential fluorescence, higher = more signal; note: test concentration not given here
# [19] = JC-1 mitochondrial signal, unstimulated MM1S myeloma – cell-based, JC-1 fluorescence, 24 h, 100 nL compound, profiling panel (AID 1170); settings: MM1S mitochondrial potential, higher = more signal; note: test concentration not given here
# [20] = resazurin metabolic signal in A549 cells – cell-based, resazurin fluorescence, 24 h, PK04 Diversity Set, profiling panel (AID 1171); settings: A549 viability, higher = more signal, called active from +8 up or from −8 down; note: test concentration not given here
# Chain of NADPH oxidase 4 (Homo sapiens) (Q9NPH5 whole entry, looked up): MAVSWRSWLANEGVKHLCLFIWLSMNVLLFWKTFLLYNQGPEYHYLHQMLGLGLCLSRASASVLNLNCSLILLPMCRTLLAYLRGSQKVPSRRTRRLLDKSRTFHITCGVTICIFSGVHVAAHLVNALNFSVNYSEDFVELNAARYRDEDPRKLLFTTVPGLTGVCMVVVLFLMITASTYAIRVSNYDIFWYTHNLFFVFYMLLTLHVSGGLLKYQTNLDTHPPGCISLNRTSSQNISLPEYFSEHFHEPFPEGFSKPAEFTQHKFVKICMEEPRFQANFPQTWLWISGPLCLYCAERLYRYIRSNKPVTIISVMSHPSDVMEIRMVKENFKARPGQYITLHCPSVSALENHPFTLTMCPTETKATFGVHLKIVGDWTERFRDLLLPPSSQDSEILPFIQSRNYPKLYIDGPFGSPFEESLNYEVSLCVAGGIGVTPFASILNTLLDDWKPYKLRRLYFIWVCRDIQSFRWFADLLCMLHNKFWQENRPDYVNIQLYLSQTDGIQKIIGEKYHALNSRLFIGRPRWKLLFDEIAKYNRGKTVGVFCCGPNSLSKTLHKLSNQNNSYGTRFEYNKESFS
# Chain of NADPH oxidase 2 (Homo sapiens) (P04839 whole entry, looked up): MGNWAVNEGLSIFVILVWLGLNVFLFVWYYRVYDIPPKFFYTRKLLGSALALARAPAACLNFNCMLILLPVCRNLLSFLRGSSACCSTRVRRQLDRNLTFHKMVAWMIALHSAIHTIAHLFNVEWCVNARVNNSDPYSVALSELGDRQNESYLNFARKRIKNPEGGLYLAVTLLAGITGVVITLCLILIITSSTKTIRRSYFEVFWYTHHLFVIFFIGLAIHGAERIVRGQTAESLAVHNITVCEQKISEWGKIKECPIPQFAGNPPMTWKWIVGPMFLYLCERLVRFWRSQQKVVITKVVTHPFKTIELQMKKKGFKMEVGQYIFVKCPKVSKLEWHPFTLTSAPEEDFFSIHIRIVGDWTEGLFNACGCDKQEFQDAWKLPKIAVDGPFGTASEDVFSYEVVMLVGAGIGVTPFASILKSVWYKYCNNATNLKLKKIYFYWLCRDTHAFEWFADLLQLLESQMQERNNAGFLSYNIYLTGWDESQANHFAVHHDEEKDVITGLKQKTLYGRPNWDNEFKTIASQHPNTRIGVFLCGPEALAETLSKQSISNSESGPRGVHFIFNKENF
# Chain of NADPH oxidase 5 (Homo sapiens) (Q96PH1 whole entry, looked up): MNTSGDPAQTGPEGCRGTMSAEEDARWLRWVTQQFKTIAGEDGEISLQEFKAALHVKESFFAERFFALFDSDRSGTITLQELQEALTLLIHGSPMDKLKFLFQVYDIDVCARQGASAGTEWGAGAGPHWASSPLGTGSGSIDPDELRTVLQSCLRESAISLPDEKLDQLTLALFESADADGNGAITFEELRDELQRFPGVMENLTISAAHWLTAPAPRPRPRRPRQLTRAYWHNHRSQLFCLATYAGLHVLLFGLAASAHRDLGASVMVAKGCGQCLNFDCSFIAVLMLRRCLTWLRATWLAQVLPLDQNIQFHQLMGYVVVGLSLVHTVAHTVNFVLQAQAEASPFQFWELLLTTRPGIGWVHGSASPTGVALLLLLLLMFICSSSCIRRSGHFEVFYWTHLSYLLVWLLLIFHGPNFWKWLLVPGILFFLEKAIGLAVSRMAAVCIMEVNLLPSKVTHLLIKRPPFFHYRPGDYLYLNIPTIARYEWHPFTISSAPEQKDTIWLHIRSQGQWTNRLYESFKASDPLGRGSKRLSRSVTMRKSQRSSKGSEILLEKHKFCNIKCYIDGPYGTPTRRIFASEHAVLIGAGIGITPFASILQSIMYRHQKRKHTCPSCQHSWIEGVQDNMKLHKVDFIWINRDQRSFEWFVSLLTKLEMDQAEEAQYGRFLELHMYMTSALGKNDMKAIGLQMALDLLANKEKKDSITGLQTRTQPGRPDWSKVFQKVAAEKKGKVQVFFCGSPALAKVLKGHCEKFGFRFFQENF
SMILES,z-score [1],composite z-score [2],z-score [3],z-score [4],z-score [5],z-score [6],z-score [7],z-score [8],z-score [9],z-score [10],z-score [11],z-score [12],z-score [13],z-score [14],z-score [15],z-score [16],z-score [17],z-score [18],z-score [19],z-score [20]
CCCCCCc1nc(-c2cc(C)c(OC)c(C)c2)cc2c1[Si](C(C)C)(C(C)C)O[C@H]2c1ccccc1,-0.548 (inactive),-0.0989,1.31 (inactive),-0.0446 (inactive),1.06 (inactive),0.0157 (inactive),0.561,-0.313 (inactive),-1.16 (inactive),-2.07,0.723,-0.185,-0.59,-0.0523,-0.942,0.201,-0.152 (inactive),0.77,-0.683,0.732 (inactive)
CN(C)CCCC[C@@H]1NC(=O)[C@@H]2C[C@H](C(=O)NCCCCCNC(=O)CS)[C@H](c3ccc(O)cc3)N2C1=O,1.04 (inactive),-0.227,1.06 (inactive),-1.21 (inactive),-3.46 (inactive),-2.25 (inactive),0.209,0.109 (inactive),0.501 (inactive),0.398,0.748,0.387,-1.02,-0.0855,0.262,1.61,0.642 (inactive),-0.238,0.422,-0.207 (inactive)
C=CCC(OC(C)=O)[C@@H]1[C@@H](N(Cc2cccc3ccccc23)C(=O)c2ccc(C)cc2)c2cc(OCCCO)ccc2N1C(=O)c1ccc(-c2ccccc2)cc1 (stereo not given in full),2.5 (inactive),0.0384,0.441 (inactive),-1.33 (inactive),-1.24 (inactive),-1.5 (inactive),2.07,-0.0559 (inactive),1.01 (inactive),2.96,1.1,0.719,1.47,1.07,0.783,3.02,-0.0453 (inactive),0.456,-0.848,0.417 (inactive)
CCN1C(C)=C(C(=O)OC)[C@@H](c2ccccc2)N2C(=O)[C@@]3(C(=O)OC)O[C@@]12[C@@H]1C(=O)CCC[C@@H]13,-0.128 (inactive),-0.0518,0.732 (inactive),-0.69 (inactive),1.56 (inactive),-1.11 (inactive),0.641,0.715 (inactive),1.11 (inactive),0.25,-0.195,0.955,-0.369,0.853,0.476,0.638,0.881 (inactive),0.538,0.29,0.282 (inactive)
COc1cc2c(cc1OC)CN(C(=O)[C@H]1[C@@H]3C(=O)O[C@@H](c4ccccc4)[C@@H](c4ccccc4)N3[C@@H](c3ccccc3OCCO)[C@]13C(=O)Nc1ccc(C#CC4(O)CCCCCC4)cc13)CC2,2.29 (inactive),0.0686,3.02 (inactive),2.11 (inactive),3.25 (inactive),1.89 (inactive),0.389,1.07 (inactive),1.65 (inactive),1.43,0.434,-0.0514,1.64,-0.988,-1.93,-0.198,0.994 (inactive),-0.812,-1.41,-0.771 (inactive)
COCCOC(=O)N1C(=O)[C@@]2(c3cc(C#CC4=CCCCC4)ccc31)[C@H](c1ccc(O)cc1)N1[C@H](c3ccccc3)[C@H](c3ccccc3)OC(=O)[C@H]1[C@@H]2C(=O)N1CCCCCCC1,1.65 (inactive),1.49,-0.138 (inactive),-0.321 (inactive),-0.52 (inactive),0.389 (inactive),-0.137,1.06 (inactive),0.325 (inactive),1.53,1.43,1.06,0.0785,-0.278,-0.641,-0.926,1.37 (inactive),-0.247,0.12,0.676 (inactive)
CC(=O)NCCCC[C@@H]1NC(=O)[C@H]2C[C@@H](C(=O)NCCCCCCN(C)C)[C@@H](c3cccc(OCCO)c3)N2C1=O,-0.179 (inactive),0.257,2.81 (inactive),0.461 (inactive),1.25 (inactive),0.376 (inactive),0.317,0.779 (inactive),0.301 (inactive),1.44,0.214,0.509,0.344,0.27,0.079,-0.0861,-0.308 (inactive),-0.125,-0.376,-0.739 (inactive)
O=C(O)[C@@H]1Cc2c([nH]c3ccccc23)[C@@H](c2ccccc2)N1,0.327 (inactive),-0.202,0.864 (inactive),0.71 (inactive),1.46 (inactive),0.152 (inactive),-0.344,1.04 (inactive),-0.429 (inactive),-0.614,0.0265,1.21,-0.55,0.424,0.519,0.516,-0.284 (inactive),-0.122,0.0857,0.216 (inactive)
